Measurements published in PubChem BioAssay (NCATS).
Records with an inconclusive call do not appear. Activity calls are given as the source filed them. Unless noted, calls follow the shape of the dose curve; as a rule, active = well fitted curve in either direction with a large enough effect (not every such curve was filed as active); inconclusive = small, poorly fitted or top-dose-only effect, or another doubt; inactive = flat fitted curve, though single readings scatter.

Tests used:
[1] = target: Lysosomal acid glucosylceramidase (Homo sapiens) (UniProt P04062); test: Glucocerebrosidase-p2 (AID 348; in the data active = potency below about 10 µM; also: potency is read from the fitted curve at half-maximal effect); details: purified GBA, blue fluorogenic substrate, 40 min
Sequence of Lysosomal acid glucosylceramidase (Homo sapiens) (P04062 whole entry, looked up): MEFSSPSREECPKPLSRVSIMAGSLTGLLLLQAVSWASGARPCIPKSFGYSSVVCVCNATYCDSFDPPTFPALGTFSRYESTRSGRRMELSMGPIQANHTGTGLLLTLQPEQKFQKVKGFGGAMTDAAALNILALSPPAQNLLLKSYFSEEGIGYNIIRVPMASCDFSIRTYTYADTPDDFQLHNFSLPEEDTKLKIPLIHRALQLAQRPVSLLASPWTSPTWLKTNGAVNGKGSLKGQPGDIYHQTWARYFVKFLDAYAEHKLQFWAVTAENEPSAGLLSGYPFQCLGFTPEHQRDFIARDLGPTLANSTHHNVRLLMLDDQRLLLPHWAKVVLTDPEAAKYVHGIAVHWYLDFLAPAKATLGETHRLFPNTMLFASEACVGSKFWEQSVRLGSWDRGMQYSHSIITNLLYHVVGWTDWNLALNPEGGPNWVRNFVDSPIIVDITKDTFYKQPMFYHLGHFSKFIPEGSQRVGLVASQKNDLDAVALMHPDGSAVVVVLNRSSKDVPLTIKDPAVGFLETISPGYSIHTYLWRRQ
Summary of the method: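 Normal human glucocerebrosidase (0.2 nM) with blue fluorogenic substrate (80 uM final) in citrate/phosphate pH 5.9 with 10mM sodium taurocholate, 0.01% tween-20; 40 min RT, NaOH/glycine stop; fluorescence Ex 365/Em 440; AC50 from a titration from 0.6 nM upwards.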

[2] = AP1 Signaling Pathway (AID 357); details: ME-180 AP-1-bla reporter, EGF-induced, beta-lactamase ratio, 5 h; at 7.69 µM (top of the series) unless noted;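 also: ME-180 reporter cells stimulated with EGF at its EC50 level; % is scaled to controls: 0 for no effect and ±100 for the full control effect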
Summary of the method: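 Read-out was the 460nm/530nm emission ratio (excitation 405nm) after CCF4 loading for 2.5 hours at room temperature. Cells carried an AP-1-driven beta-lactamase reporter, were stimulated with EC50 EGF plus compound for 5 hours, and AC50 values came from titrations.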

[3] = NFAT Signaling Pathway (AID 444); details: Jurkat NFAT-bla M1, carbachol, beta-lactamase ratio, 5 h; at 7.69 µM (top of the series) unless noted;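 also: carbachol stimulus at about its EC50 of 1 µM final; % is scaled to controls: 0 for no effect and ±100 for the full control effect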
Summary of the method: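 Read-out: CCF4 FRET ratio (460 nm/530 nm) after 1 h RT dye loading, used for %activity and AC50 from titration series. Cells: Jurkat NFAT-β-lactamase/M1 line, treated with compound plus 1 uM carbachol for 5 h, 37 °C.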

[4] = Stat Signaling Pathway (AID 446); details: ME-180 SIE beta-lactamase reporter, IL-6 stimulated, 5 h; at 7.69 µM (top of the series) unless noted;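 also: ME-180 cervical cancer cells given 40 pM IL-6 alongside compound; SIE-controlled beta-lactamase reporter measured as 460/530 nm FRET emission ratio; % is scaled to controls: 0 for no effect and ±100 for the full control effect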
Summary of the method: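 Compound effects on IL-6-induced STAT reporter activity were measured in ME-180 cells. After overnight culture, cells were co-treated with 40 pM IL-6 for 5 hrs before beta-lactamase substrate loading at room temperature.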

[5] = target: Glucocorticoid receptor (Homo sapiens) (UniProt P04150); test: GR-GFP Redistribution (AID 450;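 active = compounds whose dose series gives a full or clear partial fitted curve of increased nuclear translocation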; also: potency is read from the fitted curve at half-maximal effect); details: U2OS GR-GFP nuclear translocation, laser cytometry, 2 h
Sequence of Glucocorticoid receptor (Homo sapiens) (P04150 whole entry, looked up, the tested form may be a part): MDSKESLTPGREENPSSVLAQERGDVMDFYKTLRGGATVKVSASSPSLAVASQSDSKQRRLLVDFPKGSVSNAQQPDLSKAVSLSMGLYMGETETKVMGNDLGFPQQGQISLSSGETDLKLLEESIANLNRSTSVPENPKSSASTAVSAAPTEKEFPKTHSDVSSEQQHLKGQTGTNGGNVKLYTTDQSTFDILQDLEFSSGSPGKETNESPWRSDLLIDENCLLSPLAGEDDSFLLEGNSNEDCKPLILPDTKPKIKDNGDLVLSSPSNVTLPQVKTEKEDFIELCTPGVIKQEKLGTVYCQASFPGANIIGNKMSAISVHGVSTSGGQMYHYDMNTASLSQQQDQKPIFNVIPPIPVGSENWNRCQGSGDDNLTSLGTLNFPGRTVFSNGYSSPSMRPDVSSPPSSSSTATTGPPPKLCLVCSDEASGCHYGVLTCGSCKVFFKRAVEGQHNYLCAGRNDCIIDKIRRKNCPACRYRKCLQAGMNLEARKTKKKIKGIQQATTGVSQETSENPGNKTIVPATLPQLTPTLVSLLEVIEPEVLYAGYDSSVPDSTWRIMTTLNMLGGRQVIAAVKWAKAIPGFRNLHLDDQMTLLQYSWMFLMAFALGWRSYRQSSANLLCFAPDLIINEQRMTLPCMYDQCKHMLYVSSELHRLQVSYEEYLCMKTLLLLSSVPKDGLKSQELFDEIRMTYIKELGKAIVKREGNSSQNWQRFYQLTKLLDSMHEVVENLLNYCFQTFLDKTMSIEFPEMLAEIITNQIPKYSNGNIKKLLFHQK

[6] = target: Glucocorticoid receptor (Homo sapiens) (UniProt P04150); test: GR-EFC Redistribution (AID 451; calls by dose curve; also: potency is read from the fitted curve at half-maximal effect); details: CHO-K1 GR-EFC translocation, beta-gal luminescence, 2 h
Summary of the method: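 Translocation of GR-ED fusion to nuclear EA restores b-gal, read by luminescence after 1 h room-temperature detection. Engineered CHO-K1 biosensor cells, 1,000/well, exposed 2 h at 37 C to titrations up to 46 uM final.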

[7] = target: Mitogen-activated protein kinase 10 (Mus musculus) (UniProt Q61831); test: JNK3 AlphaScreen Assay (AID 530); details: JNK3 lysate, c-Jun phosphorylation; series mostly up to 57.1 µM;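 also: kinase came from lysate of stimulated human HepG2 cells; signal reports phosphorylation of biotinylated GST-cJun 1-79 at Ser73 with 10 µM ATP; % is scaled to controls: 0 for no effect and ±100 for the full control effect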
Summary of the method: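 Kinase buffer: 20 mM Tris-HCl pH 7.6, 10 mM MgCl2, 1 mM DTT, 0.1 mM Na3VO4, 0.01% Tween-20; ATP 10 uM. Substrate biotin-GST-cJun(1-79), enzyme from activated HepG2 lysates. Detection by Ser73 phospho-antibody AlphaScreen.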

[8] = target: 3',5'-cyclic-AMP phosphodiesterase 4B (Homo sapiens) (UniProt Q07343); test: qHTS Assay for Inhibitors of PDE-IV (AID 607; active = well fitted activation curve with a large enough effect in the main read-out, with a control signal flat, not every such curve was filed as active; also: % of control where 0% means no effect); details: HEK293 ACTOne CNG channel cells, membrane potential fluorescence; series mostly up to 22.9 µM
Sequence of 3',5'-cyclic-AMP phosphodiesterase 4B (Homo sapiens) (Q07343 whole entry, looked up): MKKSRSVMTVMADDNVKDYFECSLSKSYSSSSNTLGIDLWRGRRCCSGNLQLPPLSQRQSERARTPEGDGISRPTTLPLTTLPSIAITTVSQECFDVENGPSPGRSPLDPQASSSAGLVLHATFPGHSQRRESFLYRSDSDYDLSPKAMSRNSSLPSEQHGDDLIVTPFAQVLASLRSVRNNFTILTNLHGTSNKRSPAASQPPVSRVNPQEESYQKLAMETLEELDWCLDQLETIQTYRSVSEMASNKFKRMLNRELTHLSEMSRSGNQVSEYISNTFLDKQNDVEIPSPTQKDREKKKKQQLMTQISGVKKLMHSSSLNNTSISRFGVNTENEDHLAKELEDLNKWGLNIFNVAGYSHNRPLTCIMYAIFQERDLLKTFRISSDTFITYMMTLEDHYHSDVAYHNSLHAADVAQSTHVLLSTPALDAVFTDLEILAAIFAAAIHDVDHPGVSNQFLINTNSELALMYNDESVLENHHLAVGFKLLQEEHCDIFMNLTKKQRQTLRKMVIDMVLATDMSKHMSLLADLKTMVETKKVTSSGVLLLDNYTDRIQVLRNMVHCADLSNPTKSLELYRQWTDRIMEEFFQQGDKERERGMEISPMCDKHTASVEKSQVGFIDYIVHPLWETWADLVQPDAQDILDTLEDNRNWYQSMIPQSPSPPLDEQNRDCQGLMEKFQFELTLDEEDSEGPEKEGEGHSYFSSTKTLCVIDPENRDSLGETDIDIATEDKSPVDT
Summary of the method: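 ACTOne HEK293 cells carry a modified cAMP-gated CNG channel and express endogenous PDE4; plated 1000 cells/well, compounds up to 22.9 uM final. Membrane-potential dye fluorescence (ex 535/em 590) was read; parental cells received 10 uM forskolin + 100 uM RO 20-1724.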

[9] = Confirmation and Secondary Assay for Modulators of Hemoglobin Beta Chain Splicing at IVS2 654 locus (AID 910; active = well fitted curve in the direction sought with a large enough effect; an effect the other way counts as inactive or inconclusive;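 also: HeLa cells stably carrying EGFP split by mutant beta-globin IVS2-654 intron; per-well total GFP intensity by laser scanning cytometry after 2-day treatment; % of control where 0% means no effect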); details: HeLa EGFP-654 splicing reporter, GFP fluorescence, 48 h; series mostly up to 38.3 µM
Summary of the method: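 Readout: per-well total peak green fluorescence (488 nm ex, 500–520 nm em) from objects 5–250 µm, reflecting correct splicing of an EGFP-654 reporter. Compounds were applied for 2 days at 37 °C to overnight-plated HeLa EGFP-654 cells; controls were DMSO and 500 nM IVS2-654 PNA.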

[10] = Confirmation and Secondary Assay for Modulators of Hemoglobin Beta Chain Splicing at IVS2 705 locus (AID 930; active = well fitted curve in the direction sought with a large enough effect; an effect the other way counts as inactive or inconclusive;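 also: HeLa cells stably expressing the EGFP-705 splicing reporter; % of control where 0% means no effect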); details: HeLa EGFP-705 splicing reporter, GFP fluorescence, 48 h; series mostly up to 38.3 µM
Summary of the method: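 Restored EGFP fluorescence after 2-day compound exposure reports splicing correction in IVS2-705 EGFP reporter HeLa cells; positive control was 500 nM splice-blocking PNA oligo. Signal measured as well total peak GFP intensity (488 nm excitation).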

[11] = qHTS Assay for Lipid Storage Modulators (AID 1519; calls by dose curve); details: Drosophila S3 cells, BODIPY lipid droplet/cell ratio, laser cytometry, cells loaded with oleic acid; for activity change, negative = inhibition: at 57.5 µM (top of the series)
Summary of the method: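 Cells seeded at 5,000 per well were treated with compounds over a concentration series and loaded with oleic acid (400 uM, as added). Lipid droplet fluorescence (488 nm excitation, 500-530 nm channel) was read by laser-scanning cytometry and normalized to 20 uM Triacsin C.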

[12] = Primary qHTS for small molecule stabilizers of the endoplasmic reticulum resident proteome: Secreted ER Calcium Modulated Protein (SERCaMP) assay (AID 1508630; active = well fitted curve in the direction sought with a large enough effect; an effect the other way counts as inactive or inconclusive; also: % is scaled to controls: 0 for no effect and ±100 for the full control effect); details: SH-SY5Y GLuc-SERCaMP (Gaussia luciferase released on ER calcium loss) secretion, thapsigargin, luminescence; series mostly up to 38.4 µM
Summary of the method: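 The SH-SY5Y reporter protocol was run at 3 concentrations up to 38.3 uM (primary) or 11 concentrations (follow-up): 16 h compound, 100 nM thapsigargin for 4 h, then extracellular luciferase luminescence.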

[13] = target: Cytochrome P450 3A4 (Homo sapiens) (UniProt P08684); test: qHTS Assay for Activators of Cytochrome P450 3A4 (AID 885; active = well fitted curve in the direction sought with a large enough effect; an effect the other way counts as inactive or inconclusive; also: nearly all actives have a fitted effect of over 65% in size); details: recombinant CYP3A4, Luciferin-PPXE luminescence, 60 min; series mostly up to 57.1 µM
Sequence of Cytochrome P450 3A4 (Homo sapiens) (P08684 whole entry, looked up): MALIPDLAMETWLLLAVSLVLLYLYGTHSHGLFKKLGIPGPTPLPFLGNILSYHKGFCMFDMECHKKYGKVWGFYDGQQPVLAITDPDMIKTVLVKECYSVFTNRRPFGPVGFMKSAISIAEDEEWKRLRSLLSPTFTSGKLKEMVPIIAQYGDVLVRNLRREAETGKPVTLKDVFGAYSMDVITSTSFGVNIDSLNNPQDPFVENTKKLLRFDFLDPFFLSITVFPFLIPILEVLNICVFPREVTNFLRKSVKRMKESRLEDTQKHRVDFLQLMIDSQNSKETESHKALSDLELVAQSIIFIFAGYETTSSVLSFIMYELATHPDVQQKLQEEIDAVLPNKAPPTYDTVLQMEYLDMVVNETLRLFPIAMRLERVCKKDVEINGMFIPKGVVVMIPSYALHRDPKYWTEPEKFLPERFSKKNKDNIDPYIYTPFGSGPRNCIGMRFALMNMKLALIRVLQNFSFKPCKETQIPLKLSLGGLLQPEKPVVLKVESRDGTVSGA
Summary of the method: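 CYP3A4 activity: Luciferin-PPXE O-dealkylation, 25uM substrate, 200mM KPO4, RT throughout. Read-out is luciferase luminescence; higher values reflect activation.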

[14] = qHTS Assay for Identification of Small Molecule Agonists for Hypoxia Response Element Signaling Pathway (AID 914; active = well fitted activation curve with a large enough effect in the signal ratio, with a control signal flat, not every such curve was filed as active; the % refers to the signal ratio; also: potency is read from the fitted curve at half-maximal effect; as to activation: % of control where 0% means no effect); details: ME-180 (cervical carcinoma) HRE-bla reporter, beta-lactamase ratio, CoCl2, 17 h; activation: stronger effect = higher value
Summary of the method: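 AC50 values come from titration-series %Activity, taken as the 460/530nm ratio of CCF4 fluorescence (excitation 405nm). CellSensor HRE-bla ME-180 cells were treated 17 hours at 37 C with compound plus an EC50 level of CoCl2.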

[15] = target: Ubiquitin carboxyl-terminal hydrolase 1 (Homo sapiens) (UniProt O94782); test: Inhibitors of USP1/UAF1: Pilot qHTS (AID 504865; active = well fitted curve in the direction sought with a large enough effect; an effect the other way counts as inactive or inconclusive;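 also: rhodamine fluorescence freed from ubiquitin-rhodamine substrate followed over time; top concentration of the series differs between compounds; % is scaled to controls: 0 for no effect and ±100 for the full control effect; nearly all actives have a fitted effect of over 35% in size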); details: purified USP1/UAF1, Ub-rhodamine cleavage fluorescence; series mostly up to 54.9 µM
Sequence of Ubiquitin carboxyl-terminal hydrolase 1 (Homo sapiens) (O94782 whole entry, looked up): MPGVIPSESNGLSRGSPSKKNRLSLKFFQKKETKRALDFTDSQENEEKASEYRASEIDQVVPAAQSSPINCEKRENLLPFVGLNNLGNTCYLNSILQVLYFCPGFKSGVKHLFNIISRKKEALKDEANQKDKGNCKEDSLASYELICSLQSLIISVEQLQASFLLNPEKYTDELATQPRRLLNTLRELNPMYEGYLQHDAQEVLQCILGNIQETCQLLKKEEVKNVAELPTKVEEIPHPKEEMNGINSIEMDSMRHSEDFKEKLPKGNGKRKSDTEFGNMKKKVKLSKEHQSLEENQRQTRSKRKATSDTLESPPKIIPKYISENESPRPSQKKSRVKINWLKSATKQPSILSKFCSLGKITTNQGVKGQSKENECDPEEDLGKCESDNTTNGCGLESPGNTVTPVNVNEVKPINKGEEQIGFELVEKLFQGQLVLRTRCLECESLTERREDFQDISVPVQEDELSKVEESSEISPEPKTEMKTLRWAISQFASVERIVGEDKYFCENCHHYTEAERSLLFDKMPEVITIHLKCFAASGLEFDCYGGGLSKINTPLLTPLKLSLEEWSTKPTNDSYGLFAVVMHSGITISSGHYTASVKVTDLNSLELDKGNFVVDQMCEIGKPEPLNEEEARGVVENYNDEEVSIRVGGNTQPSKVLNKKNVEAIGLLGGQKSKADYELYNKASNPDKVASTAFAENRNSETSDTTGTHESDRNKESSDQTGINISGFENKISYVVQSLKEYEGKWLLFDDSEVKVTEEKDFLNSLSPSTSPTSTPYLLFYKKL
Summary of the method: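 In 50mM HEPES pH 7.8 containing 0.5mM EDTA, 1mM TCEP, 0.1 mg/ml BSA and 0.01% Tween-20, 1nM USP1/UAF1 is exposed to compound for 15 min, then Ub-Rho (150nM final) is added and fluorescence is read over time.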

[16] = measured here: cell count channel max response
[17] = measured here: lipid channel max response

Cc1ccccc1-c1nc(NCCN2CCOCC2)c2ccccc2n1
17.4%: max response [11, 16]
26.1%: max response [11, 17]
inactive: Potency [1] > 11.4 µM | activity change, negative = inhibition [2] -10.8% | activity change, negative = inhibition [3] -9.08% | activity, negative = inhibition [4] -0.303% | Potency [5] > 46 µM | Potency [6] > 46 µM | Potency [7] | Potency [8] | Potency [9] | outcome [10] | activity change, negative = inhibition [11] 8.15% | outcome [12]

COc1ncc2nc(-c3ccccc3)c(=O)n(C[C@H]3CCCO3)c2n1
14.7%: max response [11, 17]
9.98%: max response [11, 16]
inactive: Potency [1] > 11.4 µM | activity change, negative = inhibition [2] -19.2% | activity change, negative = inhibition [3] -13.8% | activity, negative = inhibition [4] 0.632% | Potency [5] > 9.22 µM | Potency [6] > 46 µM | Potency [7] | Potency [8] | Potency [13] | activity change, negative = inhibition [11] 1.51% | outcome [12]

Cn1cccc1C(=O)N1CCC[C@@]2(CCN(c3ncccn3)C2)C1
-6.2%: max response [11, 16]
-1.14%: max response [11, 17]
inactive: Potency [1] > 11.4 µM | activity change, negative = inhibition [2] -1.25% | activity change, negative = inhibition [3] -9.56% | activity, negative = inhibition [4] -1.27% | Potency [6] > 46 µM | Potency [7] | Potency [8] | activity change, negative = inhibition [11] 1.1% | outcome [12]

CS(=O)(=O)N1CCC[C@@]2(CCN(Cc3ccc(C#N)cc3)C2)C1
inactive: Potency [1] > 11.4 µM | activity change, negative = inhibition [2] 10.7% | activity change, negative = inhibition [3] -5.85% | activity, negative = inhibition [4] -6.21% | Potency [6] > 46 µM | Potency [7] | Potency [8] | activity change, negative = inhibition [11] 1.64% | outcome [12]
-0.832%: max response [11, 16]
-0.755%: max response [11, 17]

Cc1nc2cnc(N3CCNCC3)nc2n(C2CC2)c1=O
19.1%: max response [11, 17]
inactive: Potency [1] > 11.4 µM | activity change, negative = inhibition [2] 5.94% | activity change, negative = inhibition [3] 3.04% | activity, negative = inhibition [4] -7.48% | Potency [5] > 9.22 µM | Potency [6] > 46 µM | Potency [7] | Potency [8] | activity change, negative = inhibition [11] 0.607% | outcome [12]
18.2%: max response [11, 16]

Cc1noc(C)c1C(=O)N1CCC2(CCCN(C(=O)Nc3cccc(C#N)c3)C2)CC1
23.7%: max response [11, 17]
inactive: Potency [1] > 11.4 µM | activity change, negative = inhibition [2] -3.54% | activity change, negative = inhibition [3] -25.9% | activity, negative = inhibition [4] -0.0853% | Potency [6] > 46 µM | Potency [7] | Potency [8] | activity change, negative = inhibition [11] 9.42% | outcome [12]
12.8%: max response [11, 16]

COc1ccccc1CNc1ncncc1-c1ccccc1CN(C)C
inactive: Potency [1] > 11.4 µM | activity change, negative = inhibition [2] -14.2% | activity change, negative = inhibition [3] -25.5% | activity, negative = inhibition [4] 6.72% | Potency [5] > 46 µM | Potency [6] > 46 µM | Potency [7] | Potency [8] | Potency [9] | activation [14] -9.29% | outcome [10] | activity change, negative = inhibition [11] 5.27% | Potency [15] | outcome [12]
12.7%: max response [11, 16]
17.5%: max response [11, 17]

COc1ccc(-n2c(=O)cnc3cnc(Nc4ccccc4)nc32)cc1
inactive: Potency [1] > 11.4 µM | activity change, negative = inhibition [2] -13.4% | activity change, negative = inhibition [3] 5.4% | activity, negative = inhibition [4] -1.48% | Potency [5] > 9.22 µM | Potency [6] > 46 µM | Potency [7] | activity change, negative = inhibition [11] 7.14% | outcome [12]
8.28%: max response [11, 16]
18.1%: max response [11, 17]

Cc1ccccc1-c1cc(-n2ccnc2)ncn1
17.5%: max response [11, 17]
7.52%: max response [11, 16]
inactive: Potency [1] > 11.4 µM | activity change, negative = inhibition [2] -7.76% | activity change, negative = inhibition [3] -6.87% | activity, negative = inhibition [4] 15.7% | Potency [5] > 46 µM | Potency [6] > 46 µM | Potency [7] | Potency [8] | Potency [9] | outcome [10] | activity change, negative = inhibition [11] 9.66% | Potency [15] | outcome [12]

COc1ccc(-c2nc3cnc(Oc4ccccc4)nc3n(Cc3cccs3)c2=O)cc1
inactive: Potency [1] > 11.4 µM | activity change, negative = inhibition [2] 0.136% | activity change, negative = inhibition [3] -1.73% | activity, negative = inhibition [4] 16.1% | Potency [5] > 9.22 µM | Potency [6] > 46 µM | Potency [7] | Potency [8] | activity change, negative = inhibition [11] -0.637% | outcome [12]
active: Potency [14] 2.51 µM
27.6%: max response [11, 16]
28.4%: max response [11, 17]

COc1ccc(CNc2ncncc2-c2ccccc2Cl)c(OC)c1
-5%: max response [11, 16]
2.12%: max response [11, 17]
inactive: Potency [1] > 11.4 µM | activity change, negative = inhibition [2] -16.1% | activity change, negative = inhibition [3] -7% | activity, negative = inhibition [4] 15.1% | Potency [5] > 46 µM | Potency [6] > 46 µM | Potency [7] | Potency [8] | Potency [9] | outcome [10] | activity change, negative = inhibition [11] 5.27% | Potency [15] | outcome [12]

O=C(Nc1cccc(F)c1)N1CC[C@@]2(CCCN(C(=O)c3csnn3)C2)C1
inactive: Potency [1] > 11.4 µM | activity change, negative = inhibition [2] -13.9% | activity change, negative = inhibition [3] 20.4% | activity, negative = inhibition [4] -1.73% | Potency [6] > 46 µM | Potency [7] | Potency [8] | activity change, negative = inhibition [11] 3.72% | outcome [12]
12.5%: max response [11, 16]
18.5%: max response [11, 17]

COc1ccc(NC(=O)N2CC3(CCN(C(=O)c4cc(C(F)(F)F)cc(C(F)(F)F)c4)CC3)C2)cc1
18.4%: max response [11, 17]
12.2%: max response [11, 16]
inactive: Potency [1] > 11.4 µM | activity change, negative = inhibition [2] -15.1% | activity change, negative = inhibition [3] 16% | activity, negative = inhibition [4] -20.2% | Potency [6] > 46 µM | Potency [7] | Potency [8] | activity change, negative = inhibition [11] 2.01% | outcome [12]
